{"source": "PubChem BioAssay AID2501", "about": "(Southern Research Specialized Biocontainment Screening …, 2010)", "note": "In all, about 2,200 compounds went through this assay and about 1,200 (55%) were called active. No cut-off is given here; in the data, nearly all actives have IC50 up to about 92 µM. So high a share suggests a set chosen from earlier hits. The list shows a part of the results."}
{"experiment": "counter assay for TAg ATPase ADP read-out – biochemical, ADP-Hunter, fluorescence, counter-screen (AID 2501);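 note: purified T antigen ATPase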", "settings": "series mostly up to 100 µM"}
{"smiles": "COc1cccc(C(=O)NC2CC3CCCC(C2)N3CC(=O)Nc2ccc(N(C)C)cc2)c1", "note": "(configuration not stated)", "IC50": "3.14 µM (active)"}
{"smiles": "O=c1cc(-c2ccc(O)c(O)c2)oc2cc(O)cc(O)c12", "IC50": "8.07 µM (active)"}
{"smiles": "CCN(CC)c1ccc(/C=C2\\C(=O)NC(=O)N(Cc3ccco3)C2=O)cc1", "IC50": "inactive"}
{"smiles": "Oc1ccc(/C=N/NP(=S)(c2ccccc2)c2ccccc2)cc1O", "IC50": "35.3 µM (active)"}
{"smiles": "CN(C)c1ccc(NC(=O)CN2C3CCCC2CC(NC(=O)c2ccccc2)C3)cc1", "note": "(configuration not stated)", "IC50": "3.12 µM (active)"}
{"smiles": "Cc1ccc(/C=C2\\C(=O)NC(=S)N(c3cccc(F)c3)C2=O)o1", "IC50": "inactive"}
{"smiles": "O=C1NC(=O)N(c2ccc(Br)cc2)C(=O)/C1=C/c1ccsc1", "IC50": "inactive"}
{"smiles": "COc1cc2c(cc1O)CC[n+]1cc3c(OC)c(OC)ccc3cc1-2", "IC50": "4.22 µM (active)"}
{"smiles": "O=C1NC(=O)N(Cc2ccco2)C(=O)/C1=C/c1cccn1CCOc1ccccc1Cl", "IC50": "inactive"}
{"smiles": "CCN(CC)C(=O)c1ccc2c(c1)C1C(Cl)C(Sc3ccccc3[N+](=O)[O-])CC1C(C(=O)O)N2", "note": "(configuration not stated)", "IC50": "inactive"}
{"smiles": "CCOC(=O)CSCCOc1ccc(C=C2C(=O)NC(=O)NC2=O)cc1OC", "IC50": "inactive"}
{"smiles": "O=c1c2ccccc2[se]n1-c1ccccc1", "IC50": "10.9 µM (active)"}
{"smiles": "C=CCN1C(=O)/C(=C/c2cc(C)n(-c3cccnc3)c2C)C(=O)NC1=S", "IC50": "inactive"}
{"smiles": "O=C1NC(=O)C(=Cc2csc3ccccc23)C(=O)N1", "IC50": "inactive"}
{"smiles": "CN(C)[C@@H]1C(=O)C(C(N)=O)=C(O)[C@@]2(O)C(=O)C3=C(O)c4c(O)cccc4[C@@](C)(O)[C@H]3[C@H](O)[C@@H]12", "IC50": "inactive"}
{"smiles": "N#Cc1c(/N=C/c2c(O)n(Cc3ccco3)c(=O)[nH]c2=O)sc2c1CCCC2", "IC50": "27.2 µM (active)"}
{"smiles": "CN(C)c1ccc(C=C2C(=O)NC(=S)NC2=O)cc1[N+](=O)[O-]", "IC50": "inactive"}
{"smiles": "O=C1NC(=S)NC(=O)C1=Cc1cccn1-c1ccc(O)cc1", "IC50": "inactive"}
{"smiles": "NS(=O)(=O)c1ccc(-c2ccc(C=C3C(=O)NC(=S)NC3=O)o2)cc1", "IC50": "inactive"}
{"smiles": "C[CH2][Hg][S]c1ccccc1C(=O)O", "IC50": "inactive"}
{"smiles": "CCN1C(=O)/C(=C\\c2ccc([N+](=O)[O-])s2)C(=O)NC1=S", "IC50": "inactive"}
{"smiles": "CCOc1ccc(N2C(=O)NC(=O)/C(=C\\c3ccccc3[N+](=O)[O-])C2=O)cc1", "IC50": "inactive"}
{"smiles": "CN1CCc2cc(O)cc3c2[C@H]1Cc1ccc(O)c(O)c1-3", "IC50": "inactive"}
{"smiles": "O=C(O)c1cccc2c1NC(C(=O)O)C1CC(Sc3ccccc3[N+](=O)[O-])C(Cl)C21", "note": "(configuration not stated)", "IC50": "inactive"}
{"smiles": "COc1ccc(N2C(=O)/C(=C/c3ccc(C)o3)C(=O)NC2=S)c(OC)c1", "IC50": "inactive"}
{"smiles": "O=C1NC(=O)N(c2ccccc2)C(=O)/C1=C\\c1ccc2c3c(cccc13)CC2", "IC50": "inactive"}
{"smiles": "CN(C)c1ccc(NC(=O)CN2CCC(O)(c3ccccc3)CC2)cc1", "IC50": "2.88 µM (active)"}
{"smiles": "CCN1C(=O)C(=C/C=C/c2ccco2)C(=O)N(CC)C1=S", "IC50": "inactive"}
{"smiles": "Cc1ccc2c(c1)=C/C(=C\\c1c(O)[nH]c(=O)[nH]c1=O)C(=O)N=2", "IC50": "inactive"}
{"smiles": "O=C1NC(=O)N(c2ccccc2)C(=O)/C1=C/c1ccc([N+](=O)[O-])s1", "IC50": "inactive"}
{"smiles": "COc1ccc(-n2c(/C=C/c3ccc(O)c(O)c3)nc3ccccc3c2=O)cc1", "IC50": "24.2 µM (active)"}
{"smiles": "Cc1nc2cc([N+](=O)[O-])ccc2c(=O)n1-c1ccc(Br)cc1", "IC50": "inactive"}
{"smiles": "O=C1NC(=O)N(c2ccccc2F)C(=O)/C1=C/c1ccc(Sc2nc3ccccc3[nH]2)o1", "IC50": "inactive"}
{"smiles": "CCCCC(=O)N/N=C/c1c(O)n(Cc2ccco2)c(=O)[nH]c1=O", "IC50": "inactive"}
{"smiles": "O=C1NC(=O)C(=Cc2cc3c(cc2[N+](=O)[O-])OCO3)C(=O)N1", "IC50": "inactive"}
{"smiles": "CC(C)Nc1ccc(Nc2ccccc2)cc1", "IC50": "5.82 µM (active)"}
{"smiles": "O=C1NC(=O)N(CCc2ccc(F)cc2)C(=O)/C1=C/c1ccco1", "IC50": "inactive"}
{"smiles": "NS(=O)(=O)c1ccc(-c2ccc(C=C3C(=O)NC(=O)NC3=O)o2)cc1", "IC50": "inactive"}
{"smiles": "CCOc1ccccc1N1C(=O)NC(=O)/C(=C/c2ccc3c4c(cccc24)CC3)C1=O", "IC50": "inactive"}
{"smiles": "C=C1C(=O)O[C@H]2[C@H]1[C@H](OC(=O)CC(=O)O[C@@H]1C[C@@H](C)[C@@H]3C=CC(=O)[C@@]3(C)[C@H]3OC(=O)C(=C)[C@H]13)C[C@@H](C)[C@H]1C=CC(=O)[C@]12C", "IC50": "inactive"}
{"smiles": "Cc1cc(C=C2C(=O)N(C)C(=S)N(C)C2=O)c(C)n1-c1ccncc1", "IC50": "inactive"}
{"smiles": "CN(C)c1ccc(NC(=O)CN2C(=O)CN=C(c3ccccc3)c3ccccc32)cc1", "IC50": "9.96 µM (active)"}
{"smiles": "CCC(C)N1C(=O)NC(=O)C2(Cc3c(ccc4ccccc34)N(C)C2)C1=O", "note": "(configuration not stated)", "IC50": "23.3 µM (active)"}
{"smiles": "CCc1c(C)nc(N)nc1N1N=C1SC(C(C)=O)C(C)=O", "IC50": "inactive"}
{"smiles": "N/C(=N\\N=C\\c1ccc(O)cc1O)N[N+](=O)[O-]", "IC50": "4.1 µM (active)"}
{"smiles": "O=C1NC(=O)N(c2ccccc2)C(=O)/C1=C\\C=C\\c1ccccc1", "IC50": "inactive"}
{"smiles": "O=C1NC(=O)C(=Cc2ccc(-c3ccc(F)cc3O)o2)C(=O)N1", "IC50": "inactive"}
{"smiles": "Cc1cc(/C=C2\\C(=O)NC(=O)N(c3ccc(Cl)cc3)C2=O)c(C)n1-c1sc2c(c1C#N)CCCC2", "IC50": "inactive"}
{"smiles": "Oc1cc2c(cc1O)[C@H]1c3ccccc3CN[C@@H]1CC2", "IC50": "inactive"}
{"smiles": "O=C1NC(=O)C(=Cc2ccc(OCCOc3ccc([N+](=O)[O-])cc3)cc2)C(=O)N1", "IC50": "inactive"}
{"smiles": "Cc1cccc(N2C(=O)NC(=O)/C(=C/c3ccc(-c4ccc(C(=O)O)c(Cl)c4)o3)C2=O)c1", "IC50": "inactive"}
{"smiles": "COP(=S)(OC)SCN1C(=O)c2ccccc2C1=O", "IC50": "inactive"}
{"smiles": "Cc1ccc(N2C(=O)NC(=O)/C(=C\\C=C\\c3ccco3)C2=O)cc1C", "IC50": "inactive"}
{"smiles": "N/C(=N\\[N+](=O)[O-])N/N=C/c1ccc(O)cc1", "IC50": "2.93 µM (active)"}
{"smiles": "O=c1[nH]c(=O)n(Cc2ccccc2)c(O)c1/C=C1\\C=Nc2ccccc21", "IC50": "inactive"}
{"smiles": "CCN(CC)c1ccc(N=Cc2c(O)n(-c3cc(OC)ccc3OC)c(=O)[nH]c2=O)cc1", "IC50": "6.82 µM (active)"}
{"smiles": "COc1cc(/C=C2\\C(=O)NC(=O)N(CCc3ccc(F)cc3)C2=O)ccc1O", "IC50": "6.23 µM (active)"}
{"smiles": "NC(N)=Nc1ccc2[nH]c3c(c2c1)C[C@@]1(O)[C@H]2Cc4ccc(O)c5c4[C@@]1(CCN2CC1CC1)[C@H]3O5", "IC50": "inactive"}
{"smiles": "Cc1cccc(OCCn2cccc2/C=C2/C(=O)NC(=O)N(Cc3ccco3)C2=O)c1", "IC50": "inactive"}
{"smiles": "CN1C(=O)/C(=C/C=C/c2ccco2)C(=O)NC1=S", "IC50": "inactive"}
{"smiles": "COc1ccc(CN2C(=O)NC(=O)/C(=C/c3ccc([N+](=O)[O-])o3)C2=O)cc1", "IC50": "inactive"}
{"smiles": "CCCN1CCc2cc(O)cc3c2[C@H]1Cc1ccc(O)c(O)c1-3", "IC50": "inactive"}
{"smiles": "O=C1NC(=O)C(=Cc2ccc(-c3cc(Cl)ccc3[N+](=O)[O-])o2)C(=O)N1", "IC50": "inactive"}
{"smiles": "O=C1NC(=S)NC(=O)C1=Cc1ccc(Br)s1", "IC50": "inactive"}
{"smiles": "Nc1ccc2c(c1)Cc1ccccc1-2", "IC50": "4.77 µM (active)"}
{"smiles": "O=C1NC(=O)C(=Cc2ccccc2OCCOc2ccc([N+](=O)[O-])cc2)C(=O)N1", "IC50": "inactive"}
{"smiles": "O=C1NC(=O)C(=Cc2ccc(-c3ccccc3[N+](=O)[O-])o2)C(=O)N1", "IC50": "inactive"}
{"smiles": "CCCCN1C(=O)/C(=C/C=C/c2ccco2)C(=O)NC1=S", "IC50": "inactive"}
{"smiles": "O=C(O)CCn1cc(C=C2C(=O)NC(=S)NC2=O)c(-c2cccc(Cl)c2)n1", "IC50": "inactive"}
{"smiles": "Cc1ccccc1-n1c(C)cc(/C=C2/C(=O)NC(=O)N(Cc3ccco3)C2=O)c1C", "IC50": "inactive"}
{"smiles": "CN(c1ccc(OCC(=O)N2CCN(C/C=C/c3ccccc3)CC2)cc1)S(=O)(=O)c1cccs1", "IC50": "inactive"}
{"smiles": "COc1ccc(/C=C2/C(=O)NC(=O)N(Cc3ccco3)C2=O)cc1", "IC50": "inactive"}
{"smiles": "Cc1ccc(N2C(=O)NC(=O)/C(=C/c3ccc(-c4ccc(C(=O)O)c(Cl)c4)o3)C2=O)cc1", "IC50": "inactive"}
{"smiles": "CCN1CCN(c2ccc(N)cc2C)CC1", "IC50": "4 µM (active)"}
{"smiles": "O=c1[nH]sc2cc(F)ccc12", "IC50": "inactive"}
{"smiles": "CCCNC(=O)N1C2CCC1CC(O)(c1cccnc1)C2", "note": "(configuration not stated)", "IC50": "inactive"}
{"smiles": "COc1cc2c(cc1OC)CC[N+](C)=C2", "IC50": "inactive"}
{"smiles": "O=C1NC(=O)N(c2ccc(Cl)cc2)C(=O)/C1=C\\c1ccc(Sc2nc3ccccc3[nH]2)o1", "IC50": "inactive"}
{"smiles": "CN1CCN(/N=C/c2c[nH]c3ccccc23)CC1", "IC50": "6.59 µM (active)"}
{"smiles": "CN1C(=O)NC(=O)/C(=C/c2ccc([N+](=O)[O-])o2)C1=O", "IC50": "inactive"}
{"smiles": "Cc1ccccc1-n1c(O)c(C=Nc2ccc(N(C)C)cc2)c(=O)[nH]c1=O", "IC50": "5.9 µM (active)"}
{"smiles": "CNC(C)Cc1ccccc1Sc1ccc(O)cc1", "note": "(configuration not stated)", "IC50": "2.47 µM (active)"}
{"smiles": "CC1=NCCc2c1[nH]c1cc(O)ccc21", "IC50": "4.35 µM (active)"}
{"smiles": "CC1CN=C(Nc2ccc(N(C)C)cc2)S1", "note": "(configuration not stated)", "IC50": "7.09 µM (active)"}
{"smiles": "COc1cccc(N2C(=O)NC(=O)/C(=C\\c3ccc([N+](=O)[O-])s3)C2=O)c1", "IC50": "inactive"}
{"smiles": "N#CSCC(=O)N1c2ccccc2CCc2ccccc21", "IC50": "inactive"}
{"smiles": "CNC(=O)Oc1ccc2ncccc2c1", "IC50": "24.1 µM (active)"}
{"smiles": "Oc1ccc(C[C@H]2NCCc3cc(O)c(O)cc32)cc1O", "IC50": "inactive"}
{"smiles": "O=C1NC(=S)NC(=O)C1=Cc1ccc2c(c1)CCN2CCCCl", "IC50": "inactive"}
{"smiles": "O=C1NC(=O)N(c2ccccc2)C(=O)/C1=C\\c1ccc([N+](=O)[O-])s1", "IC50": "inactive"}
{"smiles": "O=c1[nH]c(=S)n(-c2ccccc2F)c(O)c1C=Nc1ccc(N2CCOCC2)cc1", "IC50": "5.34 µM (active)"}
{"smiles": "COc1ccc(CN2C(=O)NC(=O)/C(=C/c3ccoc3)C2=O)cc1", "IC50": "inactive"}
{"smiles": "C[C@]12CC[C@@H]3c4ccc(O)c(O)c4CC[C@H]3[C@@H]1CC[C@@H]2O", "IC50": "inactive"}
{"smiles": "C1=Cc2ccccc2Nc2ccccc21", "IC50": "4.79 µM (active)"}
{"smiles": "COc1cc2c(cc1OC)-c1c(OC)c(OC)cc3c1[C@H](C2)[N+](C)(C)CC3", "IC50": "inactive"}
{"smiles": "O=C(O)CCC(=O)NCCC1=c2ccccc2=N/C1=C\\c1c(O)n(Cc2ccc(F)cc2)c(=S)[nH]c1=O", "IC50": "inactive"}
{"smiles": "CCOc1cccc(OCC)c2c(C)[n+](CC3CCCO3)c(C)c1-2", "note": "(configuration not stated)", "IC50": "inactive"}
